From PubChem BioAssay
An excerpt weighted towards active compounds, which were near 5.9% of everything screened.
HEK293 tox = qHTS of GLP-1 Receptor Inverse Agonists: Cytotox Screen | HEK293 cAMP-luciferase reporter cells, luminescence, 24 h | Potency, µM (titrated, usually from 38.3 µM), usual class: inhibitors | 410,000 tested, 0.13% active;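 further: loss of luciferase light is scored as toxicity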
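MLSMR compounds, 24 hr on cells at 37 deg C/5% CO2; luminescence after luciferase reagent (12 min RT). Inhibition counted as the undesired cytotoxic outcome.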
Gal4-VP16 FLuc = VP16 counterscreen qHTS for inhibitors of ROR gamma transcriptional activity; Drosophila S2 Gal4-VP16 UAS-luciferase, luminescence, 20 h; Potency, µM (doses to about 53.6 µM), hits mostly inhibitors; 310,000 tested, 3.5% active; AID 2546, 2010;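 further: Gal4-VP16 expression switched on by copper sulfate through the metallothionein promoter; nearly all actives have a fitted effect of over 50% in size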
GLP-1R inv ag = qHTS of GLP-1 Receptor Inverse Agonists (Inhibition Mode). AID 624417, 2012. Potency, µM (titrated, usually from 38.3 µM), actives largely listed as inhibitors. 410,000 tested, 1.6% active. Glucagon-like peptide 1 receptor (Homo sapiens), P43220. HEK293 GLP-1R CRE-luciferase, luminescence, 24 h; GLP-1R form is constitutively active; further: nearly all actives have a fitted effect of over 55% in size
Target sequence (P43220 whole entry, looked up): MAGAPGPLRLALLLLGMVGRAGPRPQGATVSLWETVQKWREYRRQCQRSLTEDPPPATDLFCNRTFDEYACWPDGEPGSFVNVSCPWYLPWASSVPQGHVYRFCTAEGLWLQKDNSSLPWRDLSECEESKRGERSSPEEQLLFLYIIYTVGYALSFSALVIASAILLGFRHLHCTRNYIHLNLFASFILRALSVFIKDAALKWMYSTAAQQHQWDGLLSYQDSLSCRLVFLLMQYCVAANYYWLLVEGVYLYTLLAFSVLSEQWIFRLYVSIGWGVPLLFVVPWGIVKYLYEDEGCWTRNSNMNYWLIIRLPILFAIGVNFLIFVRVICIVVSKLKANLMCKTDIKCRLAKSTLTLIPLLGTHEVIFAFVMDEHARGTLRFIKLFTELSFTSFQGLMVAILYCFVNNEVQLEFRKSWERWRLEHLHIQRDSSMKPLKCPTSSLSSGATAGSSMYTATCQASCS
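Seeding at 200 cells/uL, 12 h culture, 24 hr compound treatment, then luciferase reagent and a luminescence read; cells are HEK293 stably expressing a constitutively active GLP-1R plus cAMP-responsive luciferase.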
RORg inh = qHTS for inhibitors of ROR gamma transcriptional activity. Drosophila S2 Gal4-RORgamma UAS-luciferase reporter, 20 h. Potency, µM (doses to about 53.6 µM), actives largely listed as inhibitors. 310,000 tested, 5.4% active. AID 2551, 2010; further: nearly all actives have a fitted effect of over 60% in size
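In this cell-based reporter format, copper sulfate (700 uM final) drives Gal4–ROR gamma fusion expression from a metallothionein promoter in Drosophila Schneider cells; compounds preincubated 1 hr, reporter read after 20 hr at ambient temperature.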
GLP1R ag = qHTS of GLP-1 Receptor Agonists. HEK293 GLP-1R CRE-luciferase, luminescence, 4-6 h; cells express a hypersensitive GLP-1R form. Potency, µM (top dose mostly 45.6 µM), usual class: activators. 380,000 tested, 0.007% active
Large screens that a line does not name were inactive; ! = a repeat was not active. The call rests on the fitted dose curve; in most records, active means well fitted curve in the direction sought with a large enough effect; inconclusive means small, poorly fitted or top-dose-only effect, or another doubt; inactive means no such curve, though single readings can be large; an effect the other way counts as inactive or inconclusive.

Cc1[nH]c2ccccc2c(=O)c1C(=O)/C=C/c1ccccc1	HEK293 tox inconclusive, Gal4-VP16 FLuc 5.6µM, GLP-1R inv ag inconclusive, RORg inh 5.6µM
CNC(=O)CC1C(=O)N(c2ccc(OC)cc2)C(=S)N1NC(=O)c1cccc(F)c1 (stereo not given)	Gal4-VP16 FLuc inconclusive, RORg inh 7.1µM
Cc1cc(C)cc(NC(=O)Nc2cc(-c3ccccc3)nn2C)c1	GLP-1R inv ag 8.9µM
COc1ccccc1Cn1ccn(Cc2c(F)cccc2Cl)c(=O)c1=O	none (no result: Gal4-VP16 FLuc, RORg inh, GLP1R ag)
O=C(O)CCc1ccc(-c2cccs2)o1	Gal4-VP16 FLuc inconclusive, RORg inh 11µM
COc1cccc(/C(O)=C/c2nc3ccc(C(=O)NCCc4cccc(C)c4)cc3[nH]c2=O)c1	Gal4-VP16 FLuc inconclusive
Cc1cccc(NNC(N)=S)c1	Gal4-VP16 FLuc 10µM, RORg inh inconclusive
CC1CCN(c2nnc(-n3cccc3CNc3cccc(F)c3)s2)CC1	GLP-1R inv ag inconclusive (no result: Gal4-VP16 FLuc, RORg inh)
C/C(CCN1CCCCc2nc(C)c(C)cc21)=N\OC[C@@H](C)[C@H](OCc1ccccc1)C(C)C	none (no result: HEK293 tox, GLP-1R inv ag, GLP1R ag)
CNC(=S)N1N=C(c2ccc(C)cc2)CC1c1cc(OC)ccc1OC (stereo not given)	HEK293 tox inconclusive, GLP-1R inv ag 10µM, RORg inh 13µM
CC(C)N1CCC2(CC1)N=C(c1ccc3c(c1)OCO3)CC(c1cc(Cl)ccc1O)N2 (stereo not given)	HEK293 tox inconclusive, GLP-1R inv ag 11µM, RORg inh inconclusive
COc1ccc(N2CCN(c3oc(COc4ccccc4)nc3C#N)CC2)cc1	GLP-1R inv ag 2.8µM, RORg inh inconclusive
CCn1c(SCC(=O)NNC(=S)Nc2ccc(C)cc2)nnc1-c1ccc(Cl)cc1	Gal4-VP16 FLuc 1.4µM, RORg inh 3.5µM
CCOc1cc(C2NN=C(c3ccc(C)cc3)S2)ccc1O (stereo not given)	Gal4-VP16 FLuc 14µM, RORg inh 1.1µM
N#Cc1ccccc1OCCN1C(=O)c2ccccc2C1=O	RORg inh inconclusive
Cc1oc(-c2ccccc2Cl)nc1CS(=O)(=O)CC(=O)NCc1ccc(F)cc1	GLP-1R inv ag inconclusive (no result: Gal4-VP16 FLuc, RORg inh)
Oc1ccc(N=Nc2ccccc2)o1	Gal4-VP16 FLuc 16µM, GLP-1R inv ag inconclusive, RORg inh inconclusive
CCOc1ccccc1NC(=O)C1(S(=O)(=O)c2ccc(Cl)cc2)CC1	GLP-1R inv ag 7.1µM
Cc1cc(N2CCOCC2)nc2ccc(NC(=S)NCc3ccc4c(c3)OCO4)cc12	Gal4-VP16 FLuc inconclusive, RORg inh 22µM
O=C1/C(=C\c2ccc(O)c(O)c2)Oc2c1ccc(O[C@@H]1O[C@H](CO)[C@@H](O)[C@H](O)[C@H]1O)c2O	none (no result: HEK293 tox, GLP-1R inv ag, GLP1R ag)
Nc1nn2c(C(F)(F)F)cc(=O)[nH]c2c1N=Nc1cccc(F)c1	RORg inh 10µM
S=C(NCc1ccco1)N1CCN(c2nc(-c3ccccc3)cs2)CC1	GLP-1R inv ag inconclusive
CN(C)NC(=S)NC(=O)C12CC3CC(CC(C3)C1)C2	HEK293 tox inconclusive, Gal4-VP16 FLuc 2.8µM, GLP-1R inv ag inconclusive, RORg inh 1µM
Cc1ccc(-c2ccc(CCC(=O)O)o2)cc1	none
COc1ccc2c(c1)CCc1c(C(=O)Nc3c(C)nn(Cc4ccccc4Cl)c3C)noc1-2	GLP-1R inv ag 10µM (no result: Gal4-VP16 FLuc, RORg inh, GLP1R ag)
CN1CCCN(C(c2ccccc2)c2ccc(Cl)cc2)CC1 (stereo not given)	HEK293 tox inconclusive, GLP-1R inv ag inconclusive, RORg inh 10µM!
O=C(CCCCN1CCCCC1)c1ccc2c(c1)Cc1ccccc1-2	Gal4-VP16 FLuc inconclusive, RORg inh 13µM
COc1cc(C(=O)O/N=C(\N)Cc2ccc([N+](=O)[O-])cc2)cc(OC)c1OC	HEK293 tox inconclusive, Gal4-VP16 FLuc inconclusive, GLP-1R inv ag inconclusive
Cc1cc2c(NCCc3ccccc3)ncnc2s1	GLP-1R inv ag inconclusive (no result: Gal4-VP16 FLuc, RORg inh)
COC(=O)C1=NOC2(C=C(Br)C(OC)=C(Br)C2=O)C1 (stereo not given)	Gal4-VP16 FLuc 2.5µM, RORg inh 1.8µM (no result: HEK293 tox, GLP-1R inv ag, GLP1R ag)
CCC1Oc2ccc(C)cc2N(CC(=O)NC2CCCCC2)C1=O (stereo not given)	none
CCc1cccc(C)c1NC(=O)Cn1ccn(Cc2ccc(Cl)cc2)c(=O)c1=O	none (no result: Gal4-VP16 FLuc, RORg inh, GLP1R ag)
C[N+]1(C)CC(O)[C@H](C(=O)[O-])C1 (stereo not given in full)	none (no result: HEK293 tox, GLP-1R inv ag, GLP1R ag)
